Screening results deposited in PubChem BioAssay by several laboratories.
Sampled rows, rich in hits. Any-hit rate of the full collection: about 3%.
Mtb FBA inh – Mtb FBA enzyme inhibitors, primary screen, biochemical, fluorescence, strain H37Rv. AID 588726, 2011. purified M. tuberculosis FBA, fluorescence read-out. Fructose-bisphosphate aldolase (Mycobacterium tuberculosis (strain ATCC 25618 / H37Rv)), …. inhibition, % at 1 µM. 2.3% of 360,000 active; in the data active = inhibition above about 27%;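 note: 0% = vehicle and 100% = reference inhibitor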
Target sequence (P9WQA3 whole entry, looked up): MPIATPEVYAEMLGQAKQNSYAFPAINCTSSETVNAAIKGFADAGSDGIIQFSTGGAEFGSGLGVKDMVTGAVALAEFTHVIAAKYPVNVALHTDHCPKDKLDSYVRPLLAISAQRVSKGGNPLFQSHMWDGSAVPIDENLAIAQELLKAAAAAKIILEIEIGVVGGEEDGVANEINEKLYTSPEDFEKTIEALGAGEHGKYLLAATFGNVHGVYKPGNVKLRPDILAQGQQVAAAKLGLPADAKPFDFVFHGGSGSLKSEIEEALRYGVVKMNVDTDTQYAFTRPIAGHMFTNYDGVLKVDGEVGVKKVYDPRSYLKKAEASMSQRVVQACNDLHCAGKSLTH
GDH-TPI inh – GDH-TPI coupling enzyme inhibitors, primary screen, artefact control for M. tuberculosis FBA inhibitor project, biochemical, absorbance, full deck | GDH-TPI coupled enzyme counterscreen, NADH absorbance | inhibition, % at 4.8 µM | 1.2% of 360,000 active | AID 588335, 2011; in the data active = inhibition above about 30%;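 note: 0% = DMSO wells and 100% = wells lacking the enzyme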
Rv3671c inh – Rv3671c serine protease inhibitors, primary screen, biochemical, fluorescence polarization, M. tuberculosis H37Rv; 0.048% of 320,000 active; AID 2606, 2010; inhibition, % at 5.96 µM; in the data active = inhibition above about 38%;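 note: extracellular domain of Rv3671c used as enzyme; 0% = enzyme with DMSO and 100% = no enzyme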
Mtb BioA inh – M. tuberculosis BioA enzyme inhibitors, primary screen, biochemical, plate reader, single point, HTS | purified M. tuberculosis BioA enzyme | AID 602481, 2012 | inhibition, % at 9.99 µM | 0.096% of 360,000 active; in the data active = inhibition above about 40%
FadD28 binding – inhibitors of FadD28 bisubstrate probe binding, primary screen, biochemical, fluorescence polarization, single point; 0.22% of 360,000 active; Mycobacterium tuberculosis FadD28 fatty-acid-AMP ligase; inhibition, % at 12.5 µM; in the data active = inhibition above about 8.5%, passing the limit was not always enough
The depositor's hits bear a star.

How did Cc1ccc(-c2nn(-c3ccccc3)cc2C(=O)Nc2ccc(C(=O)O)cc2)cc1 do in these assays?
Mtb FBA inh: -1; GDH-TPI inh: 8; Rv3671c inh: -8; FadD28 binding: -1

What do the screens show for `C[C@H](CO)N1C[C@H](C)[C@H](CN(C)C(=O)C2CCCCC2)Oc2ncc(C#CC3CCCC3)cc2C1=O`?
Mtb BioA inh: -3

Results for COc1ccc(/C=C/C(=O)NC(=S)NNC(=O)Cc2cccs2)cc1 ?
Mtb FBA inh: 7; GDH-TPI inh: 41*; Rv3671c inh: -5; FadD28 binding: 0

Results for C/C(=N\Nc1nc2ccccc2[nH]1)c1ccc2c(c1)OCO2 ?
Mtb FBA inh: 2; GDH-TPI inh: 31*; Rv3671c inh: 5; Mtb BioA inh: -1; FadD28 binding: -3

Results for CN(C)C(=O)CCc1ccc2c3c([nH]c2c1)[C@]1(C)[C@@H](C(=O)N2CCOCC2)C[C@H](CC(=O)NCc2ccco2)C(=O)N1CC3 ?
Mtb FBA inh: 1; GDH-TPI inh: 5; Mtb BioA inh: -2; FadD28 binding: -6

How did CCc1c(O)nc(SCC(=O)Nc2nc3ccccc3s2)n(-c2ccccc2)c1=O do in these assays?
Mtb FBA inh: -4; GDH-TPI inh: 13; Rv3671c inh: 6; Mtb BioA inh: 0; FadD28 binding: 14*

What do the screens show for `COc1ccc2c(c1)oc(=O)c1cc(OC)ccc12`?
Mtb FBA inh: 138*; GDH-TPI inh: -1; Rv3671c inh: -30; Mtb BioA inh: 0; FadD28 binding: -3

What do the screens show for `CN(C)C(=O)C[C@H]1CC[C@H](NC(=O)c2ccc(F)cc2)[C@H](CO)O1`?
Mtb BioA inh: 2

What do the screens show for `N#CC(c1ccc(O)cc1)N1CCN(C(C#N)c2ccc(O)cc2)CC1` (stereo unspecified)?
Mtb FBA inh: -1; GDH-TPI inh: 82*; FadD28 binding: -1

Results for Cc1cccc(N2CN=c3s/c(=C\c4ccccn4)c(=O)n3C2)c1 ?
Mtb FBA inh: -1; GDH-TPI inh: 64*; Rv3671c inh: -3; Mtb BioA inh: 0; FadD28 binding: -1

How did c1cn(CCCNc2ncnc3sc4c(c23)CCC4)cn1 do in these assays?
Mtb FBA inh: -7; GDH-TPI inh: 3; Rv3671c inh: -7; Mtb BioA inh: 4; FadD28 binding: -3

Results for C=CCn1c(C(C)C)nc2ccccc21 ?
Mtb FBA inh: -1; GDH-TPI inh: -1; Rv3671c inh: -3; Mtb BioA inh: -2; FadD28 binding: -2

What do the screens show for `O=C(CCc1ccc(O)cc1)c1c(O)cc(O)cc1O[C@@H]1O[C@H](CO)[C@@H](O)[C@H](O)[C@H]1O`?
Mtb FBA inh: 2; GDH-TPI inh: 33*; Rv3671c inh: -4; Mtb BioA inh: -1; FadD28 binding: -2

What do the screens show for `CNC[C@H]1Oc2ncc(-c3cccc(F)c3)cc2C(=O)N([C@@H](C)CO)C[C@H]1C`?
Mtb BioA inh: -1

How did C[C@H](CO)N1C[C@H](C)[C@@H](CN(C)S(=O)(=O)c2ccccc2)OCCCC[C@H](C)Oc2ccc(NS(=O)(=O)c3cn(C)cn3)cc2C1=O do in these assays?
Mtb BioA inh: 0

Results for COc1ccc2cc(C(=O)NCCc3ccccc3)[nH]c2c1 ?
Mtb FBA inh: 7; GDH-TPI inh: 16; Mtb BioA inh: -2; FadD28 binding: -3

What do the screens show for `O=C(C[C@@H]1C[C@H]2c3cc(NC(=O)Nc4ccccc4F)ccc3O[C@H]2[C@H](CO)O1)NCc1ccc(Oc2ccccc2)cc1`?
Mtb BioA inh: -1

What do the screens show for `Cc1ccc(-n2c(C)cc(/C=C3\SC(=O)NC3=O)c2C)cc1`?
Mtb FBA inh: 5; GDH-TPI inh: 22; Rv3671c inh: 1; Mtb BioA inh: 0; FadD28 binding: 3

How did CN=CC1=C(O)c2ccccc2C1=O do in these assays?
Mtb FBA inh: 2; GDH-TPI inh: 35*; Rv3671c inh: -4; Mtb BioA inh: -3; FadD28 binding: -2

Results for C[C@@H]1CN([C@H](C)CO)C(=O)c2cc(NC(=O)c3ccccc3)ccc2O[C@@H](C)CCCCO[C@@H]1CN(C)S(=O)(=O)c1cccs1 ?
Mtb BioA inh: -7

How did Cc1[nH]n(-c2cccc3ccccc23)c(=O)c1C=Nc1ccc2[nH]c(=O)[nH]c2c1 do in these assays?
Mtb FBA inh: 0; GDH-TPI inh: 35*; Rv3671c inh: 15; Mtb BioA inh: -1; FadD28 binding: 1

How did CC1(C)Cc2c(cnn2-c2ccccc2)C(=O)/C1=N\NC(=O)c1ccccc1N do in these assays?
Mtb FBA inh: 2; GDH-TPI inh: 18; Rv3671c inh: -6; FadD28 binding: 0

What do the screens show for `COCCN(CCOC)Cc1c(O)ccc2c3c(c(=O)oc12)CCC3`?
Mtb FBA inh: active; GDH-TPI inh: 15; Rv3671c inh: -6; Mtb BioA inh: 1; FadD28 binding: 0

Results for COc1cc(-c2nnc(-c3ccncc3)o2)ccc1OCc1ccccc1 ?
Mtb FBA inh: 3; GDH-TPI inh: -6; Rv3671c inh: -3; Mtb BioA inh: 1; FadD28 binding: -1

How did CC(C)(OC1OC(CO)C(O)C(O)C1O)[C@H]1Oc2ccc3ccc(=O)oc3c2[C@H]1O (stereo partly specified) do in these assays?
Mtb FBA inh: 117*; GDH-TPI inh: 28; Rv3671c inh: 3; Mtb BioA inh: 0; FadD28 binding: -1

How did CC(C)NC(=O)N1C[C@H]2[C@@H](c3ccccc31)[C@@H](CO)N2C(=O)NC(C)C do in these assays?
Mtb BioA inh: 0

How did CN1CCSc2ccc(C(=O)NCc3cccc(F)c3)cc21 do in these assays?
Mtb FBA inh: 113*; GDH-TPI inh: 0; Rv3671c inh: 6; Mtb BioA inh: -2

How did CS(=O)(=O)N1[C@H](CO)[C@@H](c2ccc(C#CC3CC3)cc2)[C@@H]1C#N do in these assays?
Mtb BioA inh: -2

What do the screens show for `O=C1NC(=S)SC1=Cc1ccc2c(c1)OCO2`?
Mtb FBA inh: 0; GDH-TPI inh: 4; Mtb BioA inh: 1; FadD28 binding: 0

What do the screens show for `CCOC(=O)c1nc2sc3c(c2c(=O)[nH]1)CCCC3`?
Mtb FBA inh: 181*; GDH-TPI inh: 22; Rv3671c inh: -4; FadD28 binding: -3

What do the screens show for `CC(C)(C)c1cc(C(F)(F)F)c(C#N)c(=O)[nH]1`?
Mtb FBA inh: 120*; GDH-TPI inh: 5; Rv3671c inh: 2; Mtb BioA inh: -1; FadD28 binding: -5
